# Data from PubChem BioAssay (EPA / NIEHS).
# Inconclusive results are not listed. Calls of active or inactive are those of the source. The calls were made as follows, unless noted: active = hit-call score of the fitted dose curve at least 0.9, where 1 is the maximum; inactive = score below 0.9.
# Assays:
# [1] = BSK_4H_Eotaxin3: BioMAP Diversity Plus: 4H Assay for Eotaxin 3 Biomarker Activity (AID 2283000); conditions: primary human endothelial cells (HUVEC); actives raise or lower the signal;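 as to outcome: CCL26 protein level quantified by ELISA in parallel with SRB cytotoxicity check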
# Outline: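 Endothelial primary cells (human umbilical vein) exposed to compound for 24 h. ELISA detection of Eotaxin-3.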
# [2] = target: human Peroxisome Proliferator-activated Receptor alpha (PPARa), PPARA (gene 5465) (UniProt Q07869); assay: ATG_PPARa_TRANS: Attagene TRANS-FACTORIAL HepG2 Assay for human Peroxisome Proliferator-activated Receptor alpha (PPARa) (AID 2283001; active = hit-call score of the fitted dose curve at least 0.9, where 1 is the maximum;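 as to AC50: potency for gain of reporter signal over DMSO so agonist or activator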)
# Outline: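 Measures transcriptional activity of an exogenous chimeric PPARa-Gal4 protein in transiently transfected HepG2 cells after 24 h dosing. Reporter mRNA quantified via RT-PCR and capillary electrophoresis; DMSO served as negative control.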
# [3] = read-out: Intercellular Adhesion Molecule 1 (ICAM1), ICAM1 (gene 3383); assay: BSK_3C_ICAM1: BioMAP Diversity Plus: 3C Assay for Intercellular Adhesion Molecule 1 (ICAM1) Biomarker Activity (AID 2283003); conditions: primary human endothelial cells (HUVEC); actives raise or lower the signal
# Outline: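 Human vascular endothelial primary cells, 3C conditions, 24 h treatment. ICAM-1 by ELISA.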
# [4] = BSK_3C_Proliferation: Cell Proliferation Assessment in the BioMAP Diversity Plus: 3C Assay (AID 2283006); conditions: primary human endothelial cells (HUVEC);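 as to AC50: potency may reflect either rise or fall in cell number versus DMSO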
# Outline: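 Proliferation of human vascular endothelial primary cells after 48 h dosing, quantified as SRB-stained protein at 560 nm relative to DMSO.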
# [5] = target: Nuclear receptor subfamily 1 group I member 2 (Homo sapiens) (UniProt O75469); assay: ATG_PXR_TRANS: Attagene TRANS-FACTORIAL HepG2 Assay for human Pregnane X Receptor (PXR) (AID 2283008; active = hit-call score of the fitted dose curve at least 0.9, where 1 is the maximum)
# Outline: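 Fluorescence intensity of FAM-labelled, HpaI-digested reporter amplicons, separated by capillary electrophoresis, quantifies induction. HepG2 cells with PXR-Gal4 trans-reporter system were exposed 24 h; DMSO defines baseline.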
# [6] = target: Retinoic acid receptor RXR-alpha (Homo sapiens) (UniProt P19793); assay: ATG_RXRa_TRANS: Attagene TRANS-FACTORIAL HepG2 Assay for human Retinoid X Receptor alpha (RXRa) (AID 2283012; active = hit-call score of the fitted dose curve at least 0.9, where 1 is the maximum)
# Outline: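 Cells (HepG2) carried transiently transfected GAL4-responsive reporter units. Following a 24 h chemical incubation, reporter mRNA induction was read via RT-PCR fragment analysis; DMSO served as negative control and baseline.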
# [7] = target: human Retinoid X Receptor beta (RXRb), RXRB (gene 6257) (UniProt P28702); assay: ATG_RXRb_TRANS: Attagene TRANS-FACTORIAL HepG2 Assay for human Retinoid X Receptor beta (RXRb) (AID 2283013; active = hit-call score of the fitted dose curve at least 0.9, where 1 is the maximum)
# Outline: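 Multiplexed TRANS reporter assay in HepG2; 24 h dosing; reporter mRNA by RT-PCR/CE fluorescence; gain-of-signal relative to DMSO.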
# [8] = read-out: E-selectin (Homo sapiens) (UniProt P16581); assay: BSK_3C_Eselectin: BioMAP Diversity Plus: 3C Assay for Eselectin Biomarker Activity (AID 2283015); conditions: primary human endothelial cells (HUVEC); actives raise or lower the signal;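 as to outcome: cell surface E-selectin protein quantified by ELISA 24 h after dosing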
# Outline: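 Human vascular endothelium from umbilical vein is exposed to test chemicals for 24 h. E-selectin levels are read by ELISA and compared with DMSO controls.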
# [9] = read-out: Interleukin-1 alpha (IL1a), IL1A (gene 3552); assay: BSK_BE3C_IL1a: BioMAP Diversity Plus: BE3C Assay for Interleukin-1 alpha (IL1a) Biomarker Activity (AID 2283016); conditions: primary human bronchial epithelial cells; actives raise or lower the signal
# Outline: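 Cultures of primary human bronchial epithelial cells receive test chemical. After 24 h, IL-1a is quantified by ELISA, while parallel wells are fixed in TCA and SRB-stained for total protein. Changes in either direction are fitted relative to DMSO.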
# [10] = read-out: Monocyte Chemoattractant Protein-1 (MCP1), CCL2 (gene 6347); assay: BSK_3C_MCP1: BioMAP Diversity Plus: 3C Assay for Monocyte Chemoattractant Protein-1 (MCP1) Biomarker Activity (AID 2283017); conditions: primary human endothelial cells (HUVEC); actives raise or lower the signal
# Outline: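 Endothelial cells from human umbilical vein are dosed with chemical, cultured 24 h, then assayed for MCP-1 by ELISA; both increases and decreases are modelled against DMSO controls.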
# [11] = read-out: Monocyte Chemoattractant Protein-1 (MCP1), CCL2 (gene 6347); assay: BSK_4H_MCP1: BioMAP Diversity Plus: 4H Assay for Monocyte Chemoattractant Protein-1 (MCP1) Biomarker Activity (AID 2283018); conditions: primary human endothelial cells (HUVEC); actives raise or lower the signal
# Outline: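 Readout: MCP-1 ELISA on compound-treated HUVEC, sampled 24 h post-dosing. Baseline and negative control DMSO; bidirectional fit. Overt toxicity checked alongside by sulforhodamine B protein staining at time of biomarker measurement.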
# [12] = read-out: Human Leukocyte Antigen - DR isotype (HLADR), HLA-DRA (gene 3122); assay: BSK_3C_HLADR: BioMAP Diversity Plus: 3C Assay for Human Leukocyte Antigen - DR isotype (HLADR) Biomarker Activity (AID 2283019); conditions: primary human endothelial cells (HUVEC); actives raise or lower the signal;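 as to outcome: ELISA of cell-surface HLA-DR on HUVEC 24 h after dosing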
# Outline: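 Endothelial cells from human umbilical vein are treated with test chemical; after 24 h, HLA-DR levels are measured by ELISA. Data are fitted in both directions using DMSO as the baseline.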
# [13] = target: human Peroxisome Proliferator-activated Receptor delta (PPARd), PPARD (gene 5467) (UniProt Q03181); assay: ATG_PPARd_TRANS: Attagene TRANS-FACTORIAL HepG2 Assay for human Peroxisome Proliferator-activated Receptor delta (PPARd) (AID 2283002; active = hit-call score of the fitted dose curve at least 0.9, where 1 is the maximum)
# Outline: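 Read-out: reporter mRNA induction, quantified by fluorescent RT-PCR products resolved by capillary electrophoresis. Human HepG2 liver cells carried transiently transfected Gal4-UAS reporter constructs with chimeric NR-Gal4 fusions. Cells were dosed for 24 h; DMSO served as baseline.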
# [14] = target: Peroxisome proliferator-activated receptor gamma (Homo sapiens) (UniProt P37231); assay: ATG_PPARg_TRANS: Attagene TRANS-FACTORIAL HepG2 Assay for human Peroxisome Proliferator-activated Receptor-gamma (PPARg) (AID 2283007; active = hit-call score of the fitted dose curve at least 0.9, where 1 is the maximum)
# Outline: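 HepG2 cells are transiently transfected with GAL4-UAS reporter units driven by chimeric NR-Gal4 fusions and dosed for 24 h. Reporter mRNA is quantified by RT-PCR, 6-FAM labelling, HpaI digestion and capillary electrophoresis. Induction is scored against DMSO.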
# [15] = target: human RAR-related Orphan Receptor beta (RORb), RORB (gene 6096) (UniProt Q92753); assay: ATG_RORb_TRANS: Attagene TRANS-FACTORIAL HepG2 Assay for human RAR-related Orphan Receptor beta (RORb) (AID 2283010; active = hit-call score of the fitted dose curve at least 0.9, where 1 is the maximum)
# Outline: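 In this TRANS-format test, human HepG2 cells express chimeric NR-Gal4 fusion proteins driving GAL4-UAS reporters. After 24 h dosing, reporter transcripts are measured by fluorescent RT-PCR/capillary electrophoresis, with DMSO as negative control.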
# [16] = target: human RAR-related Orphan Receptor gamma (RORg), RORC (gene 6097) (UniProt P51449); assay: ATG_RORg_TRANS: Attagene TRANS-FACTORIAL HepG2 Assay for human RAR-related Orphan Receptor gamma (RORg) (AID 2283011; active = hit-call score of the fitted dose curve at least 0.9, where 1 is the maximum)
# Outline: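 Activity is scored as increase in GAL4-UAS reporter mRNA over DMSO, detected by fluorescent RT-PCR and capillary electrophoresis in HepG2 cells transiently expressing a RORg-Gal4 chimera, 24 h after dosing.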
# [17] = target: human Retinoic Acid Receptor gamma (RARg), RARG (gene 5916) (UniProt P13631); assay: ATG_RARg_TRANS: Attagene TRANS-FACTORIAL HepG2 Assay for human Retinoic Acid Receptor gamma (RARg) (AID 2283009; active = hit-call score of the fitted dose curve at least 0.9, where 1 is the maximum)
# Outline: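 HepG2, RARg-GAL4 TRANS system, 24 h exposure; reporter mRNA by RT-PCR + CE fluorescence; increase over DMSO.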
# [18] = target: human Thyroid Receptor alpha (THRa1), THRA (gene 7067) (UniProt P10827); assay: ATG_THRa1_TRANS: Attagene TRANS-FACTORIAL HepG2 Assay for human Thyroid Receptor alpha (THRa1) (AID 2283014; active = hit-call score of the fitted dose curve at least 0.9, where 1 is the maximum)
# Outline: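 First, HepG2 cells receive multiple GAL4-UAS reporter units and the chimeric receptor. They are then dosed for 24 h, after which RNA is reverse-transcribed, amplified, labelled, HpaI-cut and sized by capillary electrophoresis; gain relative to DMSO is scored.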
# [19] = target: Retinoic acid receptor alpha (Homo sapiens) (UniProt P10276); assay: ATG_RARa_TRANS: Attagene TRANS-FACTORIAL HepG2 Assay for human Retinoic Acid Receptor alpha (RARa) (AID 2283005; active = hit-call score of the fitted dose curve at least 0.9, where 1 is the maximum)
# Outline: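 HepG2 transiently transfected with multiplex GAL4-UAS reporter units including a human RARa–GAL4 chimera; 24 h compound exposure. Reporter mRNA quantified by RT-PCR, 6-FAM labeling and capillary electrophoresis; gain of signal versus DMSO.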
# [20] = target: human Retinoic Acid Receptor beta (RARb), RARB (gene 5915) (UniProt P10826); assay: ATG_RARb_TRANS: Attagene TRANS-FACTORIAL HepG2 Assay for human Retinoic Acid Receptor beta (AID 2283004; active = hit-call score of the fitted dose curve at least 0.9, where 1 is the maximum)
# Outline: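 HepG2, transient MRTU transfection, NR–Gal4 chimera, 24 h treatment; RT-PCR plus CE fluorescence detection of reporter mRNA; gain of signal vs DMSO.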
# human Thyroid Receptor alpha (THRa1), THRA (gene 7067), sequence (P10827 whole entry, looked up, the tested form may be a part): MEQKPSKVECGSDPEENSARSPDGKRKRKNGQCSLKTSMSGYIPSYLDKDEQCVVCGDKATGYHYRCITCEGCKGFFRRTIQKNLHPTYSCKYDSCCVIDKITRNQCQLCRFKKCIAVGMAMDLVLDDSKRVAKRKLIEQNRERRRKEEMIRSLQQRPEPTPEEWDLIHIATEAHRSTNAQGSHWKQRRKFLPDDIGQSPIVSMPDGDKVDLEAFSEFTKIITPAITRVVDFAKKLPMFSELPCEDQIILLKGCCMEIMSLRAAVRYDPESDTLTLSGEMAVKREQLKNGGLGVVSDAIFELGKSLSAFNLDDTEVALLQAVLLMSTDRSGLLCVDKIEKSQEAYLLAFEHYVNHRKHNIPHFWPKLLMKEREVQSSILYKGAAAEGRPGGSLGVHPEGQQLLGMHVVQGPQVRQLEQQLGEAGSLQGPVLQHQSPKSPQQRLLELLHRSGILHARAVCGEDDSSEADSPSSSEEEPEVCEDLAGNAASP
# human Peroxisome Proliferator-activated Receptor delta (PPARd), PPARD (gene 5467), sequence (Q03181 whole entry, looked up, the tested form may be a part): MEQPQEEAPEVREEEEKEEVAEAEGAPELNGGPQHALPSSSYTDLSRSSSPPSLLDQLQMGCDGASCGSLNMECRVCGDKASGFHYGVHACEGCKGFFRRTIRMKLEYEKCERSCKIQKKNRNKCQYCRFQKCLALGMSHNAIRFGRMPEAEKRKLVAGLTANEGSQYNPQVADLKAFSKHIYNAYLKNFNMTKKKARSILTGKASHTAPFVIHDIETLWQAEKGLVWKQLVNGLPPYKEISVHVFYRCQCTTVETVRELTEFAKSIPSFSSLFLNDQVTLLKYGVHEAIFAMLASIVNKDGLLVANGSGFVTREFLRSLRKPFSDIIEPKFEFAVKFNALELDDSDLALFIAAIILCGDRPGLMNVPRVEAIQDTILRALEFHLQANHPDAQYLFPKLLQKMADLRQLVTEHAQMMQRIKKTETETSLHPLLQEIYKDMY
# human Peroxisome Proliferator-activated Receptor alpha (PPARa), PPARA (gene 5465), sequence (Q07869 whole entry, looked up, the tested form may be a part): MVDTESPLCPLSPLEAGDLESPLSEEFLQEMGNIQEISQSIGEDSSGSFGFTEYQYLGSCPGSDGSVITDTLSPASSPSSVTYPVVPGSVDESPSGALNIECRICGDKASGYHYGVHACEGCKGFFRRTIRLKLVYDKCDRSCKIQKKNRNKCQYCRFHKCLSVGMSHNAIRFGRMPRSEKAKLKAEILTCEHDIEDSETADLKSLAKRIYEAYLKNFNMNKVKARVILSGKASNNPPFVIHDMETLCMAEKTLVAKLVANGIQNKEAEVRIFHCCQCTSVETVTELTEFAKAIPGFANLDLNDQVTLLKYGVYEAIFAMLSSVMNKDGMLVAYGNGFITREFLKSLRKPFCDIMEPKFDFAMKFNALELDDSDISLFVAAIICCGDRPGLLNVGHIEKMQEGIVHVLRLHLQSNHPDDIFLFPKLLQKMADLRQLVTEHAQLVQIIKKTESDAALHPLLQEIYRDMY
# human RAR-related Orphan Receptor gamma (RORg), RORC (gene 6097), sequence (P51449 whole entry, looked up, the tested form may be a part): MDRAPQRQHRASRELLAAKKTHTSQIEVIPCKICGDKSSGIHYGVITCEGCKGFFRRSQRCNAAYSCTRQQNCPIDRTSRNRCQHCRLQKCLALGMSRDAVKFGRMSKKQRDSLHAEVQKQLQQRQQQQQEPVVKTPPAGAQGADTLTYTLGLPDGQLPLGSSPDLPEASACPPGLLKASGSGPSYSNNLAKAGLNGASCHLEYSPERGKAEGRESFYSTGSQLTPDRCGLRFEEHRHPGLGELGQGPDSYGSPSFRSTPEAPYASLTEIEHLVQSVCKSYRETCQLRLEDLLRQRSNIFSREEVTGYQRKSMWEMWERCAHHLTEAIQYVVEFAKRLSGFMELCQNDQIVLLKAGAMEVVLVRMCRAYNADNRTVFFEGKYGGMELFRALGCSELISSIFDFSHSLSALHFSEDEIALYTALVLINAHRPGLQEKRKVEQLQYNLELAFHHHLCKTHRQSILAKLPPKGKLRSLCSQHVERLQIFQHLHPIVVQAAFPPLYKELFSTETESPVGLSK
# human Retinoic Acid Receptor gamma (RARg), RARG (gene 5916), sequence (P13631 whole entry, looked up, the tested form may be a part): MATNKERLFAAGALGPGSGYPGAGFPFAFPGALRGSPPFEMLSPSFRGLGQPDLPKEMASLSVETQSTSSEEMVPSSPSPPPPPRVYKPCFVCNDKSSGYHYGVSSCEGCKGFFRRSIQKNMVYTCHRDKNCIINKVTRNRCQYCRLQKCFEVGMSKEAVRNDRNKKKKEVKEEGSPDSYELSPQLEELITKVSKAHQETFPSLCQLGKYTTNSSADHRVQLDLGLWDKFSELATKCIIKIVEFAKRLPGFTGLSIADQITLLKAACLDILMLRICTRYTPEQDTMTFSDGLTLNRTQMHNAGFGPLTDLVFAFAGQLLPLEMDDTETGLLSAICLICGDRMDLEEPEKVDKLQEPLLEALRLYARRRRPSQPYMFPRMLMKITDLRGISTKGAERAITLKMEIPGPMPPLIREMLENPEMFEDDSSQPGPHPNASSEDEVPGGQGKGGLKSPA
# Peroxisome proliferator-activated receptor gamma (Homo sapiens), sequence (P37231 whole entry, looked up, the tested form may be a part): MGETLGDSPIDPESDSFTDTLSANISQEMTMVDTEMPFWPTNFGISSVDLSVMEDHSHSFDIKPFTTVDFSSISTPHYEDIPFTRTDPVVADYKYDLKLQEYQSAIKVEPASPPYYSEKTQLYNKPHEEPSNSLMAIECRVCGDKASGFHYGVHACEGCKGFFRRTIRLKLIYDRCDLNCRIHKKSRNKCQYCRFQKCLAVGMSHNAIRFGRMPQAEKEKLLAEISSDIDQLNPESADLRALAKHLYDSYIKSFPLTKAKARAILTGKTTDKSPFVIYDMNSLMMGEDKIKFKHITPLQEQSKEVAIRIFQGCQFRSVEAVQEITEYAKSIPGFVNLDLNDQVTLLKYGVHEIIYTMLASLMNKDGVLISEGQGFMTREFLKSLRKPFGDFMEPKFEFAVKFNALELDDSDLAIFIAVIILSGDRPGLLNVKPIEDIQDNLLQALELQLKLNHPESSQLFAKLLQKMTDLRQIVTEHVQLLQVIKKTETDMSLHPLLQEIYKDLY
# Nuclear receptor subfamily 1 group I member 2 (Homo sapiens), sequence (O75469 whole entry, looked up, the tested form may be a part): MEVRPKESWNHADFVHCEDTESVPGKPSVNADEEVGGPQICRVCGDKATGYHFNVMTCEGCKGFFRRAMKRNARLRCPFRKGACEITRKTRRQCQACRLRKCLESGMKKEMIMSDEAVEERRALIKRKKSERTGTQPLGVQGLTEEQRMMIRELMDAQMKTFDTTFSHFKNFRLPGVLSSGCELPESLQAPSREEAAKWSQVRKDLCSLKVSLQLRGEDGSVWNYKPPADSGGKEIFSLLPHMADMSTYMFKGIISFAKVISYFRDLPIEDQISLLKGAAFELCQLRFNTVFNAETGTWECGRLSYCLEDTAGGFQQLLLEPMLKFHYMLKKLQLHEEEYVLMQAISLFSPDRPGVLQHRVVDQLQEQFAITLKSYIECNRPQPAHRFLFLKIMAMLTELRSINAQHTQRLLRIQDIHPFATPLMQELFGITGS
# Retinoic acid receptor RXR-alpha (Homo sapiens), sequence (P19793 whole entry, looked up, the tested form may be a part): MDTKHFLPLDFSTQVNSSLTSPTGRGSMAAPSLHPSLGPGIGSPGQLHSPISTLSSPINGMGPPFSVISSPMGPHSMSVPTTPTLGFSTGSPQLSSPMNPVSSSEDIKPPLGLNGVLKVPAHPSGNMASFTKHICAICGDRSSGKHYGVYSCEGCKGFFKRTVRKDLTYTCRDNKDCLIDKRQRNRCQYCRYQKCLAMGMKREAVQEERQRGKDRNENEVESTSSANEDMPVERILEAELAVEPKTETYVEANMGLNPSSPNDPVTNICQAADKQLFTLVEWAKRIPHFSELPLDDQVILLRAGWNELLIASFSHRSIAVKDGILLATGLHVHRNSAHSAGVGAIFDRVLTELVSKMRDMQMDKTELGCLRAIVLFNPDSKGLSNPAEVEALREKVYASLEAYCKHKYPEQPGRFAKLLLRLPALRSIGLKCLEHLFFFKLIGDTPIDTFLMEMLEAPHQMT
# human Retinoid X Receptor beta (RXRb), RXRB (gene 6257), sequence (P28702 whole entry, looked up): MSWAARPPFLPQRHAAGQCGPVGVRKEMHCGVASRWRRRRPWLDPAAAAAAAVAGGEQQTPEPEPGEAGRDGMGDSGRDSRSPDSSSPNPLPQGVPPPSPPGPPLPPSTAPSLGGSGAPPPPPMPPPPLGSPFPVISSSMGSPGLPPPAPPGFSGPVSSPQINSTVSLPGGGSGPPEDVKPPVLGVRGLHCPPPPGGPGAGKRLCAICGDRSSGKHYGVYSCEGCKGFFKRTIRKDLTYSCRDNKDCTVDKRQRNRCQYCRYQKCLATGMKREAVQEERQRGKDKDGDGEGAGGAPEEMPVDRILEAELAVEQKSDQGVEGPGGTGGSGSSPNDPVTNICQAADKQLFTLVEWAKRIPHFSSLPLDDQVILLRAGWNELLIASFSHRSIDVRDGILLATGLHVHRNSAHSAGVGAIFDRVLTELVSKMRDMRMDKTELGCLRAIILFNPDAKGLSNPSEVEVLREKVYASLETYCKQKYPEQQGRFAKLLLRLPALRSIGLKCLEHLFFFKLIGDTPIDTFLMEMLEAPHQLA
# E-selectin (Homo sapiens), sequence (P16581 whole entry, looked up): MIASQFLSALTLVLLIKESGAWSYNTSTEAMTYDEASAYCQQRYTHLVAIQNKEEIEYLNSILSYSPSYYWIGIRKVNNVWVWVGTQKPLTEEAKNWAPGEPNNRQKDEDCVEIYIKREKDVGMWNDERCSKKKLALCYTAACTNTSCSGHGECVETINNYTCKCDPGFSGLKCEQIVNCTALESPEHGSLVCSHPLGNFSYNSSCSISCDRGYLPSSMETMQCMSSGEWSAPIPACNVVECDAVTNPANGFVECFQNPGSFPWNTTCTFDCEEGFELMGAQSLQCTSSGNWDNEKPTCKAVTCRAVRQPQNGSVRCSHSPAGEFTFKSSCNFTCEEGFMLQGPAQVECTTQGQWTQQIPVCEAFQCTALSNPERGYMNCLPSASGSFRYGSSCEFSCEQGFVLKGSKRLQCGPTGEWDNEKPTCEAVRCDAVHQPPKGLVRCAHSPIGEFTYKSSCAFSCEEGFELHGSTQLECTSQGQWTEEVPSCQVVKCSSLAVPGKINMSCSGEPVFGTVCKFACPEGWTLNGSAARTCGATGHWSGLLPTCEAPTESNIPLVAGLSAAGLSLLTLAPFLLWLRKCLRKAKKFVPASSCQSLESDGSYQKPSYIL
smiles,measurement,setting,value
CCCCCCCCCCCCCO,AC50,[1],38.8 µM (active)
same,AC50,[2],24.3 µM (active)
same,AC50,[3],37.5 µM (active)
same,AC50,[4],14.9 µM (active)
same,outcome,[5],inactive
same,outcome,[6],inactive
same,AC50,[7],58.9 µM (active)
same,AC50,[8],37.8 µM (active)
same,outcome,[9],inactive
same,AC50,[10],39 µM (active)
same,AC50,[11],37.6 µM (active)
same,AC50,[12],35.8 µM (active)
C[Si]1(C)O[Si](C)(C)O[Si](C)(C)O[Si](C)(C)O1,outcome,[1],inactive
same,outcome,[13],inactive
same,outcome,[3],inactive
same,outcome,[4],inactive
same,outcome,[14],inactive
same,outcome,[5],inactive
same,outcome,[15],inactive
same,outcome,[16],inactive
same,AC50,[7],46.9 µM (active)
same,outcome,[8],inactive
same,outcome,[9],inactive
same,outcome,[10],inactive
same,outcome,[11],inactive
same,outcome,[12],inactive
O=c1c(O)c(-c2ccc(O)c(O)c2)oc2cc(O)cc(O)c12,AC50,[1],24.4 µM (active)
same,outcome,[2],inactive
same,outcome,[3],inactive
same,AC50,[4],26.8 µM (active)
same,outcome,[14],inactive
same,outcome,[17],inactive
same,outcome,[15],inactive
same,outcome,[16],inactive
same,outcome,[6],inactive
same,outcome,[7],inactive
same,outcome,[18],inactive
same,AC50,[8],34.7 µM (active)
same,AC50,[9],15.8 µM (active)
same,AC50,[10],15 µM (active)
same,AC50,[11],20 µM (active)
CNCc1cc(F)ccc1Oc1ccc(Cl)c(Cl)c1,outcome,[1],inactive
same,outcome,[13],inactive
same,outcome,[3],inactive
same,AC50,[4],23.9 µM (active)
same,outcome,[5],inactive
same,outcome,[17],inactive
same,outcome,[16],inactive
same,outcome,[6],inactive
same,outcome,[7],inactive
same,outcome,[18],inactive
same,AC50,[8],4.88 µM (active)
same,outcome,[9],inactive
same,AC50,[10],20 µM (active)
same,AC50,[11],11.6 µM (active)
same,AC50,[12],32.4 µM (active)
C=CCc1ccc(O)c(OC)c1,outcome,[1],inactive
same,outcome,[2],inactive
same,outcome,[3],inactive
same,outcome,[4],inactive
same,AC50,[14],40.5 µM (active)
same,AC50,[5],38.5 µM (active)
same,outcome,[15],inactive
same,outcome,[6],inactive
same,AC50,[7],63.2 µM (active)
same,outcome,[8],inactive
same,outcome,[9],inactive
same,outcome,[10],inactive
same,outcome,[11],inactive
same,outcome,[12],inactive
Cc1c(C(=O)O)c(O)cc2c1C(=O)c1c(O)c([C@@H]3O[C@H](CO)[C@@H](O)[C@H](O)[C@H]3O)c(O)c(O)c1C2=O,outcome,[1],inactive
same,outcome,[2],inactive
same,outcome,[3],inactive
same,outcome,[19],inactive
same,outcome,[4],inactive
same,outcome,[17],inactive
same,outcome,[15],inactive
same,outcome,[7],inactive
same,outcome,[8],inactive
same,outcome,[9],inactive
same,outcome,[10],inactive
same,outcome,[11],inactive
same,outcome,[12],inactive
Nc1ccccc1N,outcome,[1],inactive
same,outcome,[13],inactive
same,outcome,[3],inactive
same,outcome,[20],inactive
same,outcome,[19],inactive
same,AC50,[4],9.14 µM (active)
same,outcome,[5],inactive
same,outcome,[17],inactive
same,outcome,[15],inactive
same,outcome,[6],inactive
same,outcome,[7],inactive
same,outcome,[18],inactive
same,AC50,[8],17.2 µM (active)
same,outcome,[9],inactive
same,outcome,[10],inactive
same,outcome,[11],inactive
same,AC50,[12],20 µM (active)
CCCCCCCCCCC,outcome,[1],inactive
same,outcome,[2],inactive
same,outcome,[3],inactive
same,outcome,[4],inactive
same,outcome,[17],inactive
same,outcome,[8],inactive
same,outcome,[9],inactive
same,outcome,[10],inactive
same,outcome,[11],inactive
same,outcome,[12],inactive
COc1cc(-c2nc(NC(=O)c3cc4cc(C)cc(C)c4n3CC(=O)O)sc2CCC2CCCCC2)c(OC)cc1Cl,AC50,[1],3.77 µM (active)
same,outcome,[2],inactive
same,AC50,[3],5.54 µM (active)
same,AC50,[4],3.78 µM (active)
same,outcome,[14],inactive
same,outcome,[5],inactive
same,outcome,[18],inactive
same,AC50,[8],5.53 µM (active)
same,AC50,[9],3.38 µM (active)
same,AC50,[10],2.91 µM (active)
same,AC50,[11],5.38 µM (active)
same,AC50,[12],3.08 µM (active)
